# Source: PubChem BioAssay (NCI)
# Compounds without any hit were thinned out: in the full panel of roughly 83,000, 20% have a hit.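 The endpoint reported here, percent growth, reads 100 for growth as untreated, 0 for no net growth and -100 for all cells dead.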 Values without a mark were called inactive. Calls of active or inactive are those of the source. The calls were made as follows: active = growth percent below 10; inactive = the rest.
# Tests used:
# Assay in all cases: NCI-60 one-dose screen, 48 h (100 = growth as untreated, 0 = no growth, -100 = all killed)
# Conditions in all cases: 10 µM
# SR leukemia = test system: SR leukemia
# RPMI-8226 leukemia = test system: RPMI-8226 leukemia
# OVCAR-8 ovarian = test system: OVCAR-8 ovarian
# OVCAR-5 ovarian = test system: OVCAR-5 ovarian
# OVCAR-4 ovarian = test system: OVCAR-4 ovarian
# SK-OV-3 ovarian = test system: SK-OV-3 ovarian
# IGROV1 ovarian = test system: IGROV1 ovarian
# OVCAR-3 ovarian = test system: OVCAR-3 ovarian
# HS 578T breast = test system: HS 578T breast
# NCI/ADR-RES ovarian = test system: NCI/ADR-RES ovarian
# T-47D breast = test system: T-47D breast
# BT-549 breast = test system: BT-549 breast
# MDA-MB-435 melanoma = test system: MDA-MB-435 melanoma
# SW-620 colon = test system: SW-620 colon
# MCF7 breast = test system: MCF7 breast
# HCT-116 colon = test system: HCT-116 colon
# HCC-2998 colon = test system: HCC-2998 colon
# KM12 colon = test system: KM12 colon
# MDA-MB-468 breast = test system: MDA-MB-468 breast
SMILES,growth (SR leukemia),growth (RPMI-8226 leukemia),growth (OVCAR-8 ovarian),growth (OVCAR-5 ovarian),growth (OVCAR-4 ovarian),growth (SK-OV-3 ovarian),growth (IGROV1 ovarian),growth (OVCAR-3 ovarian),growth (HS 578T breast),growth (NCI/ADR-RES ovarian),growth (T-47D breast),growth (BT-549 breast),growth (MDA-MB-435 melanoma),growth (SW-620 colon),growth (MCF7 breast),growth (HCT-116 colon),growth (HCC-2998 colon),growth (KM12 colon),growth (MDA-MB-468 breast)
N#Cc1ccc(-c2nn(-c3ccc(C(=O)O)cc3)cc2CNc2cccc(Br)c2)cc1,40.2%,33.1%,49%,99.6%,75.5%,112%,79%,38.7%,52.6%,13%,35.4%,1.51% (active),59%,61.2%,48.2%,19.9%,4.19% (active),22.4%,66%
O=C(NO)c1ccc(Cn2ccc3c(Nc4ccccc4)ncnc32)cc1,11.9%,20.3%,-21.4% (active),0.443% (active),38.7%,-7.35% (active),-30.8% (active),19.7%,9.25% (active),-29.4% (active),-8.19% (active),27.4%,–,-61.8% (active),14%,-9.89% (active),-30.1% (active),12.1%,-5.25% (active)
C=C1CCC2C3(C)COC(c4cc(F)cc(F)c4)OC3CCC2(C)C1C/C=C1/C(=O)OCC1O (centres undefined),7.75% (active),14.1%,-83.1% (active),-21.3% (active),-11% (active),25%,-49.8% (active),-76.9% (active),-24.1% (active),-11.1% (active),-50.1% (active),–,-64.2% (active),-61.9% (active),-45.8% (active),-69.2% (active),-79.9% (active),-77.9% (active),-58.2% (active)
COc1cnc2c(c1)C(=O)c1c-2n(CCCNC(C)C)c(=O)c2cc(OC)c(OC)cc12,2.52% (active),-14.8% (active),37%,70.8%,28.2%,22.1%,32%,–,103%,29.1%,36.2%,56.4%,44%,-24.9% (active),11.8%,25.5%,48.9%,29.5%,–
COc1ccc(C2NC(=S)NC(C)=C2C(=O)OC(C)C)cc1OC (centres undefined),101%,104%,106%,105%,99.3%,135%,109%,–,89.8%,102%,91.1%,103%,–,103%,108%,99.3%,114%,103%,98.9%
CCCn1c(O)c(N=Nc2nc(-c3cc4ccccc4oc3=O)cs2)c2cc(Br)ccc21,101%,97.9%,105%,98.3%,98.9%,110%,106%,–,83.4%,95.4%,98.8%,113%,105%,106%,90.4%,101%,99.1%,106%,94.8%
COc1cc2c3c(n(CCCN4CCOCC4)c(=O)c2cc1OC)-c1nc2c(cc1C3=O)OCO2,12.5%,18.7%,30.3%,37.2%,6.71% (active),-4.15% (active),36.7%,8.69% (active),71.6%,17.1%,14.5%,–,16.4%,22.2%,14%,15.6%,37.7%,32.1%,-29% (active)
O=C(NO)c1ccc(-c2nc3ccc4[nH]ncc4c3c3c2CCCC3)cc1,-13.8% (active),-9.23% (active),-16.7% (active),-1.66% (active),-4.75% (active),21.1%,-18.9% (active),–,-29.8% (active),-4.37% (active),-8.47% (active),-50.2% (active),–,1.77% (active),-20.8% (active),2.92% (active),-67.4% (active),-28.3% (active),-90.3% (active)
O=C(CSc1nnc(-c2c[nH]c3ccccc23)n1-c1ccccc1)Nc1ccc(C(=O)/C=C/c2ccccc2Cl)cc1,71.6%,40.3%,61.7%,101%,79.1%,95.2%,95.1%,80.6%,86.4%,92.4%,43.1%,84.4%,–,87.6%,40.4%,22.1%,94.6%,74.7%,72.1%
O=c1[nH]c2ccccc2cc1CSc1ccc(Nc2nccc(-c3ccc4c(c3)OCO4)n2)cc1,81.7%,81.3%,75%,98.3%,27%,116%,103%,50.7%,41.3%,83.7%,75.5%,–,93.6%,80.6%,56%,84.1%,95.5%,74.2%,72.5%
Cc1ccc(-c2ccc(SCC(=O)Nc3ccc(S(N)(=O)=O)cc3Br)nn2)cc1,75.3%,67.8%,-29.8% (active),42%,19.5%,101%,45.1%,-63.8% (active),31.9%,65%,35.2%,–,61.9%,60%,32.4%,-7.84% (active),39.4%,38.3%,-21.3% (active)
CCN1CCN(Cc2ccc(C(=O)Nc3cccc(-c4cn(-c5ccc6oc(=O)ccc6c5)nn4)c3)cc2C(F)(F)F)CC1,-51.6% (active),-40.7% (active),-100% (active),-100% (active),-100% (active),25.4%,-100% (active),-100% (active),-21.6% (active),-100% (active),82.9%,–,-100% (active),-100% (active),-100% (active),-100% (active),-100% (active),-100% (active),-82.4% (active)
O=S(=O)(Nc1ncccn1)c1ccc(-n2c(-c3ccccc3)nc(-c3ccccc3)c2-c2ccccc2)cc1,81.8%,71.1%,97.4%,104%,94.1%,101%,103%,113%,81%,95.3%,52.2%,–,101%,91.9%,71.1%,86.4%,89.3%,88.4%,85.7%
CN(C(=O)c1ccc(C(F)(F)F)cc1C(F)(F)F)c1sc2c(c1C#N)CCC(=O)C2,1.6% (active),14.3%,82.2%,108%,59.3%,85.9%,97.6%,29.7%,69.4%,55%,1.04% (active),20.8%,–,18.9%,85.8%,25.2%,94.4%,74.3%,51.9%
CC1=C(c2cc(-c3ccc(Cl)cc3)c(C#N)c(N)n2)C(c2ccccc2)NC(=S)N1 (centres undefined),2.54% (active),9.51% (active),5.74% (active),93.5%,81.3%,126%,65.7%,–,75.3%,37.9%,54.5%,42.1%,25.3%,45.7%,31.6%,-18.8% (active),83.3%,49.5%,35%
O=C1N/C(=N\c2nccs2)S/C1=C\c1cccs1,16.4%,19.5%,31.3%,49.1%,30.9%,39.3%,31.5%,–,49.9%,-0.769% (active),22.5%,44.2%,41.9%,30%,15.4%,15.5%,40.8%,28.1%,10.4%
COc1ccc(NC(=O)Nc2ccc(OCC(=O)N=Nc3c(O)[nH]c4ccc([N+](=O)[O-])cc34)cc2)cc1,92.4%,110%,37.1%,124%,59.8%,93.9%,92.6%,24.6%,39%,91.1%,32.6%,–,106%,98.3%,38.2%,85.6%,66.6%,18%,30.2%
